Results as given in PubChem BioAssay (Tox21).
Records with an inconclusive call do not appear. Calls of active or inactive are those of the source. Unless noted, calls follow the shape of the dose curve; as a rule, active = well fitted curve in the direction sought with a large enough effect in the repeat runs; inconclusive = weak or mixed curves; inactive = no such curve, though single readings can be large; an effect the other way counts as inactive or inconclusive.

Key:
[1] = A CellTox Green Cytotoxicity Assay to monitor cytotoxicity in HepG2 cells - 8 hour (AID 1224890); also: nearly all actives have a fitted effect of over 45% in size
Summary of the method: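 First, HepG2 cells (600/well) mixed with reagent were plated; second, after 5 h at 37 C they received compounds via pintool; third, fluorescence was measured at 0 h through 40 h at 8 h intervals.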

[2] = qHTS assay to identify small molecule antagonists of the estrogen receptor alpha (ER-alpha) signaling pathway using the BG1 cell line in the presence of 0.1 nM 17-beta-estradiol - cell viability counter screen (AID 1259241); also: nearly all actives have a fitted effect of over 40% in size
Summary of the method: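 VM7Luc4E2 cells (endogenous full-length ER-alpha, 4xERE-luciferase), cultured 5 days in charcoal-stripped serum, exposed to compounds with 0.1 nM 17beta-estradiol (final) for 22 hr at 37C. Viability read in same wells as live-cell protease fluorescence after 30 min.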

[3] = qHTS assay to identify small molecule antagonists of the androgen receptor (AR) signaling pathway using the MDA cell line in the presence of 0.5 nM R1881 - cell viability counter screen (AID 1259242); also: nearly all actives have a fitted effect of over 45% in size
Summary of the method: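 qHTS format. MDA-kb2 (MMTV-luc, AR/GR responsive) + cpd + 0.5 nM R1881 final, 16 hr 37C/0% CO2 → CellTiter-Fluor 30 min → fluorescence intensity.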

[4] = molecular target: Estrogen receptor (Homo sapiens) (UniProt P03372); test: qHTS assay to identify small molecule antagonists of the estrogen receptor alpha (ER-alpha) signaling pathway using the BG1 cell line in the presence of 0.1 nM 17-beta-estradiol (AID 1259244); also: nearly all actives have a fitted effect of over 50% in size
Sequence of Estrogen receptor (Homo sapiens) (P03372 whole entry, looked up): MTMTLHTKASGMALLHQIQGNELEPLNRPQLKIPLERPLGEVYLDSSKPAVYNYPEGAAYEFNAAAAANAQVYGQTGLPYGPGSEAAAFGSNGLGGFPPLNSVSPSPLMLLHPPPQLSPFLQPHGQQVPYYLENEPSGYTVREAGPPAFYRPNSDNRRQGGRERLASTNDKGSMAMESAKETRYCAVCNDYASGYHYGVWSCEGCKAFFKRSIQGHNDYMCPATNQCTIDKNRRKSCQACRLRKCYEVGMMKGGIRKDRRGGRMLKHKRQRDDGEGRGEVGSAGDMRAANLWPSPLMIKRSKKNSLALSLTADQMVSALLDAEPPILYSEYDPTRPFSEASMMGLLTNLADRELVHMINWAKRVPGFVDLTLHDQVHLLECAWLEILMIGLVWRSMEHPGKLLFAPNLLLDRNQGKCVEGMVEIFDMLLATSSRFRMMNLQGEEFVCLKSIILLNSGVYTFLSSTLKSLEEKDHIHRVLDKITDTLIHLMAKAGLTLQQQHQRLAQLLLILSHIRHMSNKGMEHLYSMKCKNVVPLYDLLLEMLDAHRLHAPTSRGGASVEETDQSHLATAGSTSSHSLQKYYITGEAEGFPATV
Summary of the method: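 Reporter is a stably transfected luciferase under four estrogen responsive elements in VM7Luc4E2 cells expressing native full-length ER-alpha; inhibition of 0.1 nM (final) 17beta-estradiol-driven signal over 22 h is read by luminescence.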

[5] = qHTS assay to identify small molecule phospholipidosis (PLD) inducers (AID 1259344; active = well fitted curve in the direction sought with a large enough effect; an effect the other way counts as inactive or inconclusive)
Summary of the method: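 Accumulated phospholipid, stained red by LipidTOX during 24 h compound treatment of HepG2 cells at 37 C, is quantified from images as pit number and intensity, normalised per cell using Hoechst-stained nuclei.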

[6] = qHTS assay to identify small molecule HDAC inhibitors (AID 1259364);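 also: wild-type HCT-116 cells with endogenous class I/II HDAC activity; top concentration of the series differs between compounds; nearly all actives have a fitted effect of over 45% in size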
Summary of the method: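 Quantitative high-throughput format: overnight-seeded HCT-116 cells got compounds for 2 hr at 37C; HDAC-Glo I/II reagent added, 30 min RT, luminescence measured.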

[7] = qHTS assay to identify small molecule HDAC inhibitors - cell viability counter screen (AID 1259365); also: series mostly up to about 92 µM; nearly all actives have a fitted effect of over 50% in size
Summary of the method: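 Wild-type HCT-116 cells, 1,500/well, cultured overnight, then compound-treated 2 h at 37 C. Viability measured as ATP luminescence with CellTiter-Glo after 30 min at room temperature.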

[8] = qHTS assay to identify small molecule agonists of the sonic hedgehog signaling (Shh) pathway - cell viability counter screen (AID 1259366); also: nearly all actives have a fitted effect of over 50% in size
Summary of the method: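 NIH/3T3-derived Gli1-Luc reporter cells, 2,000 per well, received compound after 4 h and were treated about 23 h at 37C. Viability measured in the same wells by CellTiter-Fluor fluorescence after 1 h.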

[9] = qHTS assay to identify small molecule antagonists of the sonic hedgehog signaling (Shh) pathway - cell viability counter screen (AID 1259367); also: nearly all actives have a fitted effect of over 55% in size
Summary of the method: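 CellTiter-Fluor signal in conditioned medium-stimulated 3T3 Gli1-Luc cells, 23 hr compound exposure, 37C.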

[10] = qHTS assay to identify small molecule agonists of the sonic hedgehog signaling (Shh) pathway (AID 1259368; calls by dose curve;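 also: NIH/3T3-derived 3T3Gli1-Luc cells carrying a stable Gli1-driven firefly luciferase reporter; series mostly up to about 92 µM; nearly all actives have a fitted effect of over 15% in size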)
Summary of the method: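 Quantitative high-throughput format using a Gli1-driven firefly luciferase reporter line derived from NIH/3T3 cells. After a 24 hr compound treatment at 37 C and 5% CO2, luminescence reported Gli1 response element activity.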

[11] = qHTS assay to identify small molecule antagonists of the sonic hedgehog signaling (Shh) pathway (AID 1259369; calls by dose curve; also: nearly all actives have a fitted effect of over 45% in size)
Summary of the method: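 Stable Gli1-Luc reporter NIH/3T3 clone; quantitative HTS in stimulated mode with conditioned medium. Luminescence measured after 24hr compound treatment at 37 C.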

[12] = molecular target: Estrogen receptor beta (Homo sapiens) (UniProt Q92731); test: qHTS assay to identify small molecule agonists of the estrogen receptor beta (ER-beta) signaling pathway (AID 1259377; active = well fitted activation curve with a large enough effect in the signal ratio in the repeat runs, not every such curve was filed as active; the % refers to the signal ratio)
Sequence of Estrogen receptor beta (Homo sapiens) (Q92731 whole entry, looked up): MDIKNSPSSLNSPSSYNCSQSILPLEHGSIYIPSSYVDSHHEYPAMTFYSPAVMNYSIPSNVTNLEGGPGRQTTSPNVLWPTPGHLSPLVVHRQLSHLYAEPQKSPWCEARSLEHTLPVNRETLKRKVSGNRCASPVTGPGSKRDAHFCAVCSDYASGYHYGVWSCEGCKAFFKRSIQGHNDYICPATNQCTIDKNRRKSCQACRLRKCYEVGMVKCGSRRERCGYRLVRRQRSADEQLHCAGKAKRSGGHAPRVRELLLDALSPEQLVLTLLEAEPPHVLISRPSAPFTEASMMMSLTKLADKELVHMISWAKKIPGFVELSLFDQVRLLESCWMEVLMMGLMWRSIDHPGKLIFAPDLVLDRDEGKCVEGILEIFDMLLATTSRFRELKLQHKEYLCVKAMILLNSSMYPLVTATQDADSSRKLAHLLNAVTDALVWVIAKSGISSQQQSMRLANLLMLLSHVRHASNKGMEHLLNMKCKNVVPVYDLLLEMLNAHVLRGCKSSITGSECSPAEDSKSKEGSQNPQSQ
Summary of the method: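 ER-beta-UAS-bla HEK293T cells in medium with 2% charcoal-stripped FBS were exposed to compounds for 16 h at 37C. Beta-lactamase reporter activity was read as fluorescence after 2 h with LiveBLAzer B/G FRET substrate at room temperature.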

[13] = qHTS assay to identify small molecule agonists of the androgen receptor (AR) signaling pathway in the presence of an antagonist - cell viability counter screen (AID 1259379);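 also: MDA-kb2 human breast cancer cells carrying an MMTV luciferase reporter; series mostly up to about 92 µM; nearly all actives have a fitted effect of over 25% in size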
Summary of the method: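 Nilutamide-containing (3.0uM final) MDA-kb2 cultures, 3,000 cells/well, were treated with compounds across 15 concentrations. After 16 hr at 37C with no CO2, cell viability was determined by CellTiter-Fluor fluorescence in the luciferase assay wells.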

[14] = qHTS assay to identify small molecule agonists of the estrogen receptor beta (ER-beta) signaling pathway - cell viability counter screen (AID 1259380); also: nearly all actives have a fitted effect of over 30% in size
Summary of the method: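 Steps: plate ER-beta-UAS-bla HEK293T cells, rest 6 hr; add compounds in DMSO; incubate 16 hr at 37C, 5% CO2; add FRET substrate 2 hr; add CellTiter-Glo, wait 30 min at room temperature; read luminescence.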

[15] = qHTS assay to identify small molecule antagonists of the estrogen receptor beta (ER-beta) signaling pathway - cell viability counter screen (AID 1259382);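 also: HEK293T cells carrying ER-beta-UAS-bla reporter stimulated with estradiol; series mostly up to about 92 µM; nearly all actives have a fitted effect of over 55% in size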
Summary of the method: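 Viability is scored by CellTiter-Glo luminescence (30 min, room temperature) in ER-beta-UAS-bla HEK293T wells already read for reporter fluorescence. Compound exposure lasts 16 hr at 37C alongside 1nM 17-beta-estradiol in charcoal-stripped serum medium.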

[16] = molecular target: Estrogen receptor (Homo sapiens) (UniProt P03372); test: qHTS assay to identify small molecule agonists of the estrogen receptor alpha (ER-alpha) signaling pathway in the presence of an antagonist (AID 1259383; calls by dose curve; also: top concentration of the series differs between compounds; nearly all actives have a fitted effect of over 15% in size)
Summary of the method: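 Readout was ERE-driven luciferase luminescence in VM7Luc4E2 cells, which express full-length ER-alpha endogenously. Compounds were tested at 15 concentrations for 22hr alongside 10.0nM ICI-182,780 (final concentration).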

[17] = qHTS assay to identify small molecule agonists or antagonists of the thyroid stimulating hormone receptor (TSHR) signaling pathway - wild type cell line counter screen (AID 1259384; calls by dose curve)
Summary of the method: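 Counter screen in untransfected Hek293: compounds (15-point titration, triplicate) plus phosphodiesterase inhibitor Ro20-1724 added after 18 h plating; 30 min RT. Intracellular cAMP via competitive d2/cryptate immunoassay, 1 h incubation.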

[18] = molecular target: Androgen receptor (Homo sapiens) (UniProt P10275); test: qHTS assay to identify small molecule antagonists of the androgen receptor (AR) signaling pathway using the MDA cell line in the presence of 0.5 nM R1881 (AID 1259243); also: nearly all actives have a fitted effect of over 50% in size
Sequence of Androgen receptor (Homo sapiens) (P10275 whole entry, looked up): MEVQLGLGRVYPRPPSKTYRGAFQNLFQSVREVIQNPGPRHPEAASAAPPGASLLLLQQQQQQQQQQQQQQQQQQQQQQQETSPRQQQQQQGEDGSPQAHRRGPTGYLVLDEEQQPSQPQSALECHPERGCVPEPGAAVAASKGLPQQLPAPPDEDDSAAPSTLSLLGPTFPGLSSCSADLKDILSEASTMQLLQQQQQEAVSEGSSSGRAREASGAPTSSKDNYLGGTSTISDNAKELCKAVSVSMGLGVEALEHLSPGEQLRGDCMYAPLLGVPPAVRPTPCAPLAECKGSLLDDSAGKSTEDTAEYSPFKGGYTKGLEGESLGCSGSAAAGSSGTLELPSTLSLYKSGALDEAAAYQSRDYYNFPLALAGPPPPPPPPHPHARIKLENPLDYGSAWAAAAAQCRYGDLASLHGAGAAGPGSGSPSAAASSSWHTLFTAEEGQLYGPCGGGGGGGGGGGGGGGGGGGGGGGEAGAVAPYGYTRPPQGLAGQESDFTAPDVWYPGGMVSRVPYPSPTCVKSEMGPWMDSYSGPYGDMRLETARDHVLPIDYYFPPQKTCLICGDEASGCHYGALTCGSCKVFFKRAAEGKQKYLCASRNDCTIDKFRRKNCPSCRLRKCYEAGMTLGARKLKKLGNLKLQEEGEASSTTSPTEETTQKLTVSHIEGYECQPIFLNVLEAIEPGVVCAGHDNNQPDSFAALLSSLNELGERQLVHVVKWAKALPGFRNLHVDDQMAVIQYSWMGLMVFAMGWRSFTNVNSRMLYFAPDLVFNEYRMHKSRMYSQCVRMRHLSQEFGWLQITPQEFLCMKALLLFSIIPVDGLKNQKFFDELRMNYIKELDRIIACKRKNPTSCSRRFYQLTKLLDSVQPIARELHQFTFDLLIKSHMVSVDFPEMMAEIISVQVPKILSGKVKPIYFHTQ
Summary of the method: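 Antagonist mode quantitative HTS in MDA-kb2 MMTV-luciferase cells, agonist R1881 at 0.5 nM final, 16 hr exposure at 37C and 0% CO2, luminescent detection.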

[19] = molecular target: Estrogen receptor beta (Homo sapiens) (UniProt Q92731); test: qHTS assay to identify small molecule antagonists of the estrogen receptor beta (ER-beta) signaling pathway (AID 1259378; active = well fitted inhibition curve with a large enough effect in the signal ratio in the repeat runs, not every such curve was filed as active; the % refers to the signal ratio)
Summary of the method: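 Antagonist mode: compounds added to beta-lactamase reporter HEK293T ER-beta-UAS cells stimulated with E2 (1nM final), 16 hr at 37C. LiveBLAzer B/G FRET substrate, 2 hours room temperature, fluorescence read-out.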

[20] = molecular target: Androgen receptor (Homo sapiens) (UniProt P10275); test: qHTS assay to identify small molecule agonists of the androgen receptor (AR) signaling pathway in the presence of an antagonist (AID 1259381; calls by dose curve; also: nearly all actives have a fitted effect of over 15% in size)
Summary of the method: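 Reporter-gene luminescence from MDA-kb2 cells exposed 16hr at 37C (0% CO2) to 15-point compound titrations with 3.0uM final nilutamide as AR antagonist.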
% is scaled to controls: 0 for no effect and ±100 for the full control effect.

CC1CCN(CCCC(=O)c2ccc(F)cc2)CC1
inactive: Potency [1] | outcome [2] | outcome [3] | outcome [4] | Potency [5] | Potency [6] | outcome [7] | Potency [8] | outcome [9] | Potency [10] | Potency [11] | outcome [12] | Potency [13] | Potency [14] | Potency [15] | Potency [16] | outcome [17]

CC(C)CCCCCCN
inactive: Potency [1] | outcome [2] | outcome [3] | Potency [18] | outcome [4] | Potency [6] | outcome [7] | Potency [8] | outcome [9] | Potency [10] | Potency [11] | outcome [12] | Potency [19] | Potency [13] | Potency [14] | Potency [20] | Potency [15] | Potency [16]

CCCC(C)CO (stereo not given)
inactive: Potency [1] | outcome [2] | outcome [3] | Potency [18] | Potency [6] | outcome [7] | Potency [8] | outcome [9] | Potency [10] | outcome [12] | Potency [19] | Potency [13] | Potency [14] | Potency [20] | Potency [15] | outcome [17]

CC(=O)N[C@@H](CCC(N)=O)C(=O)O
inactive: Potency [1] | outcome [2] | outcome [3] | outcome [4] | Potency [5] | Potency [6] | outcome [7] | Potency [8] | outcome [9] | Potency [10] | Potency [11] | outcome [12] | Potency [13] | Potency [15] | Potency [16]

OCCN1C[C@H](O)[C@@H](O)[C@H](O)[C@H]1CO
inactive: Potency [1] | outcome [2] | outcome [3] | Potency [18] | outcome [4] | Potency [5] | Potency [6] | outcome [7] | Potency [8] | outcome [9] | Potency [10] | Potency [11] | outcome [12] | Potency [13] | Potency [14] | Potency [20] | Potency [15] | outcome [17]

CCN1CCCC1CNC(=O)c1cc(S(N)(=O)=O)ccc1OC (stereo not given)
inactive: Potency [1] | outcome [2] | outcome [3] | Potency [18] | Potency [6] | outcome [7] | outcome [9] | Potency [10] | Potency [11] | Potency [13] | Potency [20]

CCCCCN(CCCCC)C(=O)C(CCC(=O)O)NC(=O)c1ccc(Cl)c(Cl)c1 (stereo not given)
inactive: Potency [1] | outcome [2] | outcome [3] | Potency [18] | outcome [4] | Potency [5] | Potency [6] | outcome [7] | outcome [9] | Potency [10] | Potency [13] | Potency [20] | Potency [15] | Potency [16] | outcome [17]

C1COCCO1
inactive: Potency [1] | outcome [2] | outcome [3] | Potency [18] | outcome [4] | outcome [7] | Potency [8] | outcome [9] | Potency [10] | Potency [11] | Potency [13] | Potency [14] | Potency [20] | Potency [15]

CCCCc1ccc2cccc(S(=O)(=O)O)c2c1
inactive: Potency [1] | outcome [2] | outcome [3] | Potency [18] | outcome [4] | Potency [6] | outcome [7] | Potency [8] | outcome [9] | Potency [10] | Potency [11] | outcome [12] | Potency [13] | Potency [14] | Potency [20] | Potency [15] | outcome [17]

OCc1ccccn1
inactive: Potency [1] | outcome [2] | outcome [3] | outcome [4] | Potency [5] | Potency [6] | outcome [7] | Potency [8] | outcome [9] | Potency [10] | Potency [11] | outcome [12] | Potency [13] | Potency [14] | Potency [15] | Potency [16]

CCCOCC(C)OCC(C)O (stereo not given)
inactive: Potency [1] | outcome [2] | outcome [3] | Potency [18] | Potency [6] | outcome [7] | Potency [8] | outcome [9] | Potency [10] | Potency [11] | outcome [12] | Potency [13] | Potency [14] | Potency [20] | Potency [15] | outcome [17]

O=c1[nH]c(=O)n([C@H]2O[C@H](CO)[C@@H](O)[C@@H]2O)cc1/C=C\Br
inactive: Potency [1] | outcome [2] | outcome [3] | Potency [18] | outcome [4] | Potency [6] | outcome [7] | Potency [8] | outcome [9] | Potency [10] | Potency [11] | Potency [13] | Potency [14] | Potency [20] | Potency [15] | Potency [16]

C[N+](C)(C)CC[N+]1(C)Cc2c(Cl)c(Cl)c(Cl)c(Cl)c2C1
inactive: Potency [1] | outcome [2] | outcome [3] | outcome [4] | Potency [5] | Potency [6] | outcome [7] | Potency [8] | outcome [9] | Potency [10] | Potency [11] | outcome [12] | Potency [19] | Potency [13] | Potency [14] | Potency [15] | Potency [16] | outcome [17]

C1CCCCCCCCCCC1
inactive: cytotoxicity increase [1] -1.99% [at 15.8 µM] | activity change, negative = cytotoxicity [2] -5.47% [at 19 µM] | viability change, negative = cytotoxic [3] 10.4% [at 19 µM] | Potency [18] | activity change, negative = inhibition [4] -1.81% [at 19 µM] | activity change, negative = inhibition [6] 3.38% [at 19 µM] | activity change, negative = cytotoxicity [7] -1.94% [at 19 µM] | viability change, negative = cytotoxic [8] 0.953% [at 19 µM] | viability change, negative = cytotoxic [9] -0.0913% [at 19 µM] | activity change [10] -0.649% [at 18.9 µM, stronger effect = higher value] | activity change, negative = inhibition [11] 13.4% [at 19 µM] | activation [12] -0.402% [at 19 µM] | activity change, negative = cytotoxicity [13] -1.18% [at 19 µM] | activity change, negative = cytotoxicity [14] -0.0692% [at 19 µM] | Potency [20] | activity change, negative = cytotoxicity [15] 1.11% [at 19 µM] | activation [16] -2.76% [at 19 µM] | cAMP activity change [17] -4.57% [at 18.9 µM]
